Target: T1, Aspartate--tRNA(Asp/Asn) ligase (Mycobacterium tuberculosis (strain ATCC 25618 / H37Rv)) (UniProt P9WFW3)
T1 sequence (whole entry): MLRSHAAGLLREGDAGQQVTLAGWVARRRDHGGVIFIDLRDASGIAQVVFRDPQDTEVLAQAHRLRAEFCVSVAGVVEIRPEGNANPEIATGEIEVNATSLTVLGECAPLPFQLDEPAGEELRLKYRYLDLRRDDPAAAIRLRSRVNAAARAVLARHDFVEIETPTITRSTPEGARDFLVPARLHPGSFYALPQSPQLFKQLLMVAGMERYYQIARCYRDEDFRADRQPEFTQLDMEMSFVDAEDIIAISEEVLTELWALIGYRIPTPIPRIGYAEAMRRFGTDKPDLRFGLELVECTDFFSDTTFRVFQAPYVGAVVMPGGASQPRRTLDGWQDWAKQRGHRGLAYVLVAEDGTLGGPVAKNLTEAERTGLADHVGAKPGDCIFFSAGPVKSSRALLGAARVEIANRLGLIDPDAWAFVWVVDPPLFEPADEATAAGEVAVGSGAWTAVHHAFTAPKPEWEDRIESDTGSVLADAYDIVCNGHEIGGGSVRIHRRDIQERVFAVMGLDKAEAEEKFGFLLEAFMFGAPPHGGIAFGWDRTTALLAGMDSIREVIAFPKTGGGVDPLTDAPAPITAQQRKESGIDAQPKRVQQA
Test: Assay for Asp RNA synthetase-1 from Mycobacterium tuberculosis
Assay type: functional
Parameters: scale not given: in the data most compounds retested in dose-response had high values
Conditions: 30 µM

First: Cc1nc(C2CCCN2C(=O)CNS(C)(=O)=O)no1 (stereo not given)
Second: CS(=O)(=O)NCC(=O)N1CCCC1c1noc(C2CC2)n1 (stereo not given)
The Percent Effect of the first is higher: 0.586% for the first, 0.264% for the second.

Compared with `CCCC(=O)NCc1cc(Br)c(OC)c(OC)c1`, `CCCNC(=O)CCNC(=O)Cc1nc(-c2ccco2)oc1C` is higher in Percent Effect: -0.862% for the first, 2.08% for the second.

Compared with `CCn1nc(CC(C)C)cc1C(=O)N1C[C@H](O)[C@@H](N2CCCCC2)C1`, `O=C(c1ccsc1)N1C[C@@H](CN2CCCC2)[C@@H](CO)C1` is higher in Percent Effect: -2.61% for the first, -2.54% for the second.

First: O=C(O)C(c1ccc2c(c1)OCO2)N1CCC(C(=O)N2CCCC2)CC1 (stereo not given)
Second: COC(=O)c1cccc(C(=O)N2CCCCC2CCn2ccnc2C)c1 (stereo not given)
The Percent Effect of the first is lower: -0.103% for the first, 0.586% for the second.

Compared with `O=C(O)[C@]12CCCN(Cc3ccncc3)[C@@H]1CCN(c1cnccn1)C2`, `CC(C)n1ccnc1C1CCCN(c2ccccn2)C1` (stereo not given) is lower in Percent Effect: 0.862% for the first, -2.15% for the second.

Going from `CCNC(=O)c1cnc(Cc2ccc(F)cc2)s1` to `CC(=O)Nc1c(C)cnn1Cc1cc(F)ccc1F`, the Percent Effect rises from -3.94% to 2.1%.

First: CC(NC(=O)Cn1cccn1)c1cccnc1 (stereo not given)
Second: CCC(C(=O)NC)N(c1cccc(C)c1)S(C)(=O)=O (stereo not given)
The Percent Effect of the first is higher: -1.34% for the first, -2.86% for the second.

Compared with `NC(=O)CN1CC2(CCC1=O)CCN(Cc1cc(F)ccc1Cl)CC2`, `COc1ccc(F)c(CN2CCC3(CCC(=O)N(CC(N)=O)C3)CC2)c1` is lower in Percent Effect: 0.126% for the first, -3.94% for the second.

First: CC(C)(N)CN1CCC(c2nnc(CN3CCCC3)n2C2CC2)CC1
Second: CCS(=O)(=O)N1CCC(c2nnc(CN3CCOCC3)n2C)CC1
The Percent Effect of the first is lower: -1.87% for the first, -1.39% for the second.

First: COc1ccc(-c2nc(CN3CCOCS3(=O)=O)c(C)o2)cc1
Second: COc1cccc(S(=O)(=O)CCN2CCCN(C(C)=O)CC2)c1
The Percent Effect of the first is lower: -1.67% for the first, -1.55% for the second.

Compared with `c1ccc(OCCN2CCCC(c3noc(C4CC4)n3)C2)cc1` (stereo not given), `O=C1N(Cc2ccccc2F)CCCC12CCN(C1CCSCC1)C2` (stereo not given) is lower in Percent Effect: -0.885% for the first, -2.75% for the second.

Going from `CN(CC1(O)CCCN(CCC2CCCCC2)C1=O)C1CCOCC1` (stereo not given) to `CN1CCCC(CNC(=O)N2CCN(Cc3ccon3)CC2)C1` (stereo not given), the Percent Effect falls from 0.172% to -6.42%.

Compared with `Cc1cc(NC(=O)Cn2cc(C#N)c(=O)c3cc(Br)ccc32)no1`, `N#Cc1cn(CC(=O)NC2CC2)c2ccc(Br)cc2c1=O` is higher in Percent Effect: -2.42% for the first, 0.517% for the second.

Going from `Cc1n[nH]c(C2CN(CC(=O)NCc3ccco3)CCO2)n1` (stereo not given) to `CC(C)CN1CCCn2nc(CNC(=O)CCN)cc2C1`, the Percent Effect falls from 0.448% to -0.839%.

Compared with `Cc1nn(C)cc1C(=O)N1C[C@H]2CC[C@@H]1CN(S(=O)(=O)N(C)C)C2`, `CCS(=O)(=O)c1ccc(N2CCC(NC(=O)CCC(C)C)CC2)cc1` is lower in Percent Effect: 1.62% for the first, -2.31% for the second.

Going from `CC(C)(C)N1CC(C(=O)N2CCN(CCn3cccc3)CC2)CC1=O` (stereo not given) to `COc1cccc(CN(C)C(=O)CN2CCN(CCO)CC2)c1`, the Percent Effect falls from 1.18% to -0.747%.

Going from `Cc1noc(C)c1C(=O)N(C)Cc1nc(-c2ccccn2)no1` to `COc1c(CNC2CCc3c(Cl)cccc32)c(C)nn1C` (stereo not given), the Percent Effect rises from -3.85% to -1.71%.

First: CCc1nsc(NC2CCCn3nc(COC)nc32)n1 (stereo not given)
Second: Cn1cc(CNc2ncnc3c2CCN(Cc2ccsc2)CC3)cn1
The Percent Effect of the first is lower: -2.56% for the first, 1.05% for the second.

Compared with `COC1CCN(C(=O)c2c(Cl)c3ccccc3n2C)CC1`, `Cc1ccc(C(=O)N2Cc3ccccc3C2)cc1N1CCNC1=O` is higher in Percent Effect: -5.5% for the first, -0.287% for the second.

Going from `NC(=O)C1CCN(Cc2cccc(NC(=O)c3ccsc3)c2)CC1` to `O=C(NCCc1cccc(O)c1)NC1CCN(c2ccccc2)C1=O` (stereo not given), the Percent Effect falls from -1.25% to -2.7%.

Source: ChEMBL document CHEMBL3988442, “University of Dundee, Small-Polar-MMV Screening Library” (2021)
